Here are results for 26 compounds from PubChem BioAssay AID2563 (Broad Institute, 2010).

The structures appear in SMILES notation. About 800 (0.28%) of roughly 290,000 compounds were called active.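 The calls were made as follows: active = fall in fluorescence gain of 50% or more versus controls, with final raw signal at or below 3038400; inconclusive = same 50% fall but final raw signal above 3038400; inactive = fall in fluorescence gain under 50%.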 The entries come from a sample that favours actives as a whole.

For this test, the target named is CAAX prenyl protease 2 (Saccharomyces cerevisiae (strain ATCC 204508 / S288c)) (UniProt Q03530). As to the kind of experiment: blockers of Rce1 CaaX peptide cleavage – biochemical, fluorescence, cell-free homogeneous, primary screen (AID 2563). The note with it: yeast membranes, quenched prenylated peptide cleavage fluorescence.
Chain of CAAX prenyl protease 2 (Saccharomyces cerevisiae (strain ATCC 204508 / S288c)) (Q03530 whole entry, looked up): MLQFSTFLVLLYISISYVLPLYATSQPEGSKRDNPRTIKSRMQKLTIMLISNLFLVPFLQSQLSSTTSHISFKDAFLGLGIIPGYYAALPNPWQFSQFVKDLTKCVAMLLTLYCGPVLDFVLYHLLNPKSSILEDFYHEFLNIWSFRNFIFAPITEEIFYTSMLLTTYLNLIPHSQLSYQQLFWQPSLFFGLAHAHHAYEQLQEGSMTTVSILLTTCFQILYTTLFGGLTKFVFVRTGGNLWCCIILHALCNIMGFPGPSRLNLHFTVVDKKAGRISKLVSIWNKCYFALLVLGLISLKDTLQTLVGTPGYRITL
For `O=C(Nc1ccc(N2CCCCC2)cc1)c1cc(S(=O)(=O)N2CCOCC2)ccc1F`, the compound was classed as inactive. For `CN1c2ccc(C=O)c3c(C=O)ccc(c23)N(C)C1(C)C` the value was “active”; for `CCOc1ccc(S(=O)(=O)NCCC(=O)NCC(C)(C)N2CCOCC2)cc1`, “inactive”; for `CC(=O)Nc1ccc(NC(=O)CSc2nnnn2C2CCCCC2)cc1`, “inactive”. The result for `COc1ccc(Cl)cc1NS(=O)(=O)c1cccc(C(=O)NC2CCC(O)CC2)c1` (stereo unspecified) reads “inactive”. The result for `Cc1ccc(NC(=O)C2CC(=O)N(c3ccc4c(c3)OCCO4)C2)cc1S(=O)(=O)N1CCCCCC1` (stereo unspecified) reads “inactive”; that for `O=C(CCNC(=O)c1ccc(Br)cc1)NCCCc1ccccc1`, “inactive”; that for `CN(CC(=O)NNC(=O)CNC(=O)c1ccccc1Cl)S(=O)(=O)c1ccc(Cl)cc1`, “inactive”. For the compound `COCc1c(C(=O)N/N=C\c2cccnc2)nnn1-c1nonc1N`, the compound was classed as inactive. The result for `Cc1ccc(SCc2c(C(=O)N/N=C/C3CC=CCC3)nnn2-c2nonc2N)cc1` (stereo unspecified) reads “inactive”; that for `COCc1c(C(=O)N/N=C/C2CC=CCC2)nnn1-c1nonc1N` (stereo unspecified), “active”. With `Cc1ccc(-c2csc(NCCc3nc4cc(Cl)c(Cl)cc4n3CCOCCO)n2)cc1`, the outcome was inactive. Turning to `CCCn1c(C2CCCN2c2nc(-c3ccc(C)cc3)cs2)nc2cc(Cl)c(N3CCCCC3)cc21` (stereo unspecified), the outcome was inactive. For `Cc1ccc(-c2csc(N3CCN(c4cc5c(cc4Cl)nc(-c4ccncc4)n5CCOCCO)CC3)n2)cc1` the value was “active”; for `COc1ccc(Cl)cc1NC(=O)CN(C)C(=O)c1cc(-c2cccs2)nn1-c1ccccc1`, “inactive”.

Consider `COc1cc2ccccc2cc1C(=O)Nc1ccncc1`, for which the compound was classed as inactive. `CCc1nnc(NS(=O)(=O)c2ccc(NC(=O)c3cccc(OC(F)(F)C(F)F)c3)cc2)s1`: the call was inactive.

In the case of `CC1(C)O[C@H]2CC(=O)OCC23[C@H]2CC[C@@]4(C)[C@H](c5ccoc5)OC(=O)[C@H]5O[C@]54[C@]2(C)C(=O)C[C@@H]13` (stereo partly specified), the compound was classed as inactive. The result for `CCCNC(=O)c1ccc(N2CCC3(CC2)CC(c2cccc(Br)c2)=NO3)c(NC(=O)c2ccco2)c1` reads “inactive”; that for `Cc1cccc(N=C2SC(C)CN2C(=O)CN2C(=O)NC3(CCCC3)C2=O)c1` (stereo unspecified), “inactive”. The result for `O=C(CC(c1ccccc1)c1ccccc1)NCC(O)c1ccc([N+](=O)[O-])cc1` (stereo unspecified) reads “active”; that for `O=C(NCC(O)c1ccc([N+](=O)[O-])cc1)C1CCCCC1` (stereo unspecified), “inactive”; that for `CC(=O)NCC(O)c1ccc([N+](=O)[O-])cc1` (stereo unspecified), “inactive”. For `Cc1ccc(OCC(=O)Oc2ccccc2[N+](=O)[O-])cc1` the value was “inactive”; for `Cc1cc(C)c(C)c(S(=O)(=O)N2CCN(C(=O)c3ccc4c(=O)n5c(nc4c3)CCC5)CC2)c1C`, “inactive”; for `COc1ccc(CCNC(=S)N2CCN(S(=O)(=O)c3ccc(F)cc3)CC2)cc1`, “inactive”.
